The nature of test [1]: Nuclear factor erythroid 2-related factor 2/antioxidant responsive element (Nrf2/ARE) small molecule agonists: qHTS cell viability counter screen in human keratinocytes (AID 1919968; active = well fitted curve in the direction sought with a large enough effect in the repeat runs; an effect the other way counts as inactive or inconclusive; also: nearly all actives have a fitted effect of over 55% in size; also: potency is read from the fitted curve at half-maximal effect). The procedure, abridged:
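Cytotoxicity was multiplexed with the Nrf2/ARE luciferase assay in the same wells. Stably transfected HaCaT keratinocytes were treated with test compounds for 23 h at 37 C. Cell viability was then measured by CellTiter-Fluor fluorescence.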
(In qHTS, concentration-response curves come from the screen itself.)

In test [2] the target is Gonadotropin-releasing hormone receptor (Homo sapiens) (UniProt P30968). As to the kind of experiment: Human gonadotropin-releasing hormone receptor (GnRHR) small molecule agonists, calcium flux assay in GnRHR-HEK293 cells (AID 1920063). Also: nearly all actives have a fitted effect of over 35% in size. The procedure, abridged: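 Agonist activity was measured as intracellular calcium flux in HEK293 cells engineered to stably express human GnRHR. After dye loading for 1 hour at 37 C, compounds in DMSO were added and fluorescence was followed for 3 minutes.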
Background: A change in cytosolic calcium serves as a functional read-out for many receptors and channels.

Test [3] concerns the target KiSS-1 receptor (Homo sapiens) (UniProt Q969F8). As to the kind of experiment: Human kisspeptin (KISS1R) small molecule agonists, calcium flux assay in KISS1R-HEK293 cells (AID 1920064; active = well fitted curve in the direction sought with a large enough effect in the repeat runs; an effect the other way counts as inactive or inconclusive). In short, it runs like this: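 Agonist activity is monitored as intracellular calcium rise in engineered HEK293 cells carrying human KISS1R. Cells are dye-loaded for 1 h at 37 C before compound addition, and fluorescence is recorded for 3 min.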

Test [4] in a line: G protein-coupled receptor (GPCR) small molecule agonists, calcium flux assay: HEK293 wild type cell line counter screen (AID 1920065). The procedure, abridged: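 Seed cells, incubate 18 h (37 C, 5% CO2); add calcium dye, 1 h at 37 C; pin-transfer compounds, ATP control or DMSO; read fluorescence 480/540 nm each second for 3 min.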
Test [5] in a line: p53 small molecule agonists, cell-based qHTS assay with human liver microsomes (AID 1963577). The procedure, abridged: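 p53RE-bla cells, 4,000/well, compound added after 5 h, with human liver microsomes 0.5 mg/mL and NADPH 0.5 mg/mL final; 16 h at 37 C, then LiveBLAzer 2 h RT, fluorescence.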
A short description of test [6]: p53 small molecule agonists, cell-based qHTS assay with rat liver microsomes (AID 1963578). The procedure, abridged: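 p53RE-bla cells, 4,000/well, pre-incubated 5 h, then given compounds plus rat liver microsomes (0.5 mg/mL final) and NADPH (0.5 mg/mL final). Incubation 16 h at 37 C; beta-lactamase reporter read by LiveBLAzer fluorescence after 2 h at room temperature.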

A short description of test [7]: p53 small molecule agonists, cell-based qHTS assay with rat liver microsomes: qHTS cell viability counter screen (AID 1963580). Also: nearly all actives have a fitted effect of over 45% in size. The procedure, abridged:
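Counter screen for cytotoxicity under metabolic activation: rat liver microsomes and NADPH, 0.5 mg/mL final each, added with compounds to p53RE-bla HCT-116 cells; 16 h at 37 C, then ATP luminescence read.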

A short description of test [8]: p53 small molecule agonists, cell-based qHTS assay: qHTS cell viability counter screen (AID 1963581). Also: nearly all actives have a fitted effect of over 45% in size. In short, it runs like this: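 Viability was counter-screened in parallel with the p53 agonist reporter by measuring intracellular ATP luminescence in the same HCT-116 p53RE-bla wells after 16 h compound treatment at 37 C.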
A short description of test [9]: p53 small molecule agonists, cell-based qHTS assay (AID 1963582; active = well fitted activation curve with a large enough effect in the signal ratio in the repeat runs, not every such curve was filed as active; the % refers to the signal ratio). The procedure, abridged:
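Cells carrying a p53-responsive bla reporter are treated with test compounds for 16 h at 37 C; beta-lactamase activity is then detected with LiveBLAzer B/G FRET substrate after 2 h at room temperature.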

The target in test [10] is 5-hydroxytryptamine receptor 2A (Homo sapiens) (UniProt P28223). Put plainly: 5-hydroxytryptamine receptor 2A (HTR2A) small molecule agonists, cell-based qHTS assay (AID 1963587). Also: nearly all actives have a fitted effect of over 30% in size. In short, it runs like this:
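HTR2A-CHO cells, plated 18 h at 37 C/5% CO2, dye-loaded 1 h at 37 C; compounds in DMSO added by pin tool (agonist mode). Intracellular calcium flux read as kinetic fluorescence on FDSS over 2 min at 1 s intervals.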

Test [11] deals with Muscarinic acetylcholine receptor M1 (Homo sapiens) (UniProt P11229). As to the kind of experiment: Cholinergic receptor muscarinic 1 (CHRM1) small molecule antagonists, cell-based qHTS assay (AID 1963588). Also: nearly all actives have a fitted effect of over 40% in size. In short, it runs like this: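 Compounds were tested at 15 concentrations in three independent runs. Dye-loaded CHRM1-CHO cells were exposed 5 min at room temperature before stimulation by acetylcholine added at 50nM. Intracellular calcium was read kinetically on FDSS for 3 min.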

Test [12] has the same target. Put plainly: Cholinergic receptor muscarinic 1 (CHRM1) small molecule agonists, cell-based qHTS assay (AID 1963589). Also: nearly all actives have a fitted effect of over 35% in size. In short, it runs like this:
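Cells were plated and incubated 18 h at 37 C/5% CO2, loaded with calcium dye for 1 h at 37 C, then treated with compounds in DMSO. Fluorescence was recorded kinetically at 1 sec intervals.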

Test [13] in a line: cAMP Responsive Elements (CRE) small molecule antagonists, cell-based qHTS assay (AID 1963591; active = well fitted inhibition curve with a large enough effect in the signal ratio in the repeat runs, not every such curve was filed as active; the % refers to the signal ratio). The procedure, abridged: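 Cells (CRE-bla HEK 293T, DMEM with 10% dialyzed FBS and 25 mM HEPES) are seeded and incubated 18 h. Compounds are added with NKH477 agonist at 0.25 uM final for 3 h, then FRET substrate for 2 h.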
Test [14] has as its target Beta-2 adrenergic receptor (Homo sapiens) (UniProt P07550). As to the kind of experiment: Adrenergic beta2 receptor (ADRB2) small molecule antagonists, cell-based qHTS assay (AID 1963592). Also: series mostly up to about 92 µM; nearly all actives have a fitted effect of over 50% in size. The procedure, abridged:
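Assay format: CHO-ADRB2 cells, 18-20hr seeding at 37C/5% CO2, then compound plus 1nM isoproterenol agonist mix for 0.5hr RT. Homogeneous time-resolved fluorescence cAMP detection after 1hr, expressed as 665/615 nm ratio.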

In test [15] the target is D(2) dopamine receptor (Homo sapiens) (UniProt P14416). Put plainly: Dopamine D2 receptor (DRD2) small molecule agonists, cell-based qHTS assay (AID 1963594). Also: nearly all actives have a fitted effect of over 35% in size. The procedure, abridged:
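HEK293 cells stably expressing DRD2 were cultured 24 h at 37 C, then given Ro20-1724 (0.1 mM final) and compounds for 10 min at room temperature. NKH477 (200nM) was then added for 30 min. cAMP was read by HTRF.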

Test [16] can be described thus: p53 small molecule agonists, cell-based qHTS assay with human liver microsomes: qHTS cell viability counter screen (AID 1963579). Also: nearly all actives have a fitted effect of over 45% in size. The procedure, abridged:
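p53RE-bla cells, 4,000/well, dosed 5 hours after plating, with human liver microsomes (0.5 mg/mL final) plus NADPH (0.5 mg/mL final), 16 hours at 37 C. Viability read as CellTiter-Glo luminescence after 30 min at room temperature.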

The target in test [17] is 5-hydroxytryptamine receptor 2A (Homo sapiens) (UniProt P28223). As to the kind of experiment: 5-hydroxytryptamine receptor 2A (HTR2A) small molecule antagonists, cell-based qHTS assay (AID 1963586). Also: nearly all actives have a fitted effect of over 45% in size. In short, it runs like this: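 CHO cells stably expressing human HTR2A were plated for 18 h at 37 C, then loaded with calcium dye for 1 h. Compounds were preincubated 5 min at room temperature before DOI (4 nM solution) was added. Kinetic fluorescence was read for 3 min.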

Test [18] addresses D(2) dopamine receptor (Homo sapiens) (UniProt P14416). As to the kind of experiment: Dopamine D2 receptor (DRD2) small molecule antagonists, cell-based qHTS assay (AID 1963595; active = well fitted inhibition curve with a large enough effect in the signal ratio in the repeat runs, with a control signal flat; the % refers to the signal ratio). In short, it runs like this: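 Readout: HTRF cAMP, cAMP-d2 competing with cellular cAMP for anti-cAMP cryptate, read after 1 h. Cells: DRD2-HEK293. Conditions: 0.1 mM Ro20-1724, 12 nM quinpirole, 200 nM NKH477, 30 min RT.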

Test [19] can be described thus: cAMP Responsive Elements (CRE) small molecule agonists, cell-based qHTS assay (AID 1963590). In short, it runs like this: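 Cells carrying a CRE-driven beta-lactamase reporter (HEK 293T) are seeded, incubated overnight (18 h), and treated with test compounds for 3 h at 37 C; reporter activity is then detected with a FRET substrate after 2 h at room temperature.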

A number with no mark means an inactive call. Results filed as inconclusive are left out. Active and inactive are the calls of the source. Unless noted, calls follow the shape of the full dose curve.
% is scaled to controls: 0 for no effect and ±100 for the full control effect.

Chain of Gonadotropin-releasing hormone receptor (Homo sapiens) (P30968 whole entry, looked up): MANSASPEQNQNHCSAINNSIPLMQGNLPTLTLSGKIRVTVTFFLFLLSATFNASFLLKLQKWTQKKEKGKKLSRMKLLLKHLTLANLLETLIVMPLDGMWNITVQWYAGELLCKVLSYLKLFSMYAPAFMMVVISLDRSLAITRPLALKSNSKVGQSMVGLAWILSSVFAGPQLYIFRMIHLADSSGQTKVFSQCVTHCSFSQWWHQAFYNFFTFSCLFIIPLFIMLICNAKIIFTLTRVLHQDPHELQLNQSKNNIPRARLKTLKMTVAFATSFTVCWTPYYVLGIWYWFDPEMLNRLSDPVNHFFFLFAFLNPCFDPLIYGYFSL
Chain of 5-hydroxytryptamine receptor 2A (Homo sapiens) (P28223 whole entry, looked up): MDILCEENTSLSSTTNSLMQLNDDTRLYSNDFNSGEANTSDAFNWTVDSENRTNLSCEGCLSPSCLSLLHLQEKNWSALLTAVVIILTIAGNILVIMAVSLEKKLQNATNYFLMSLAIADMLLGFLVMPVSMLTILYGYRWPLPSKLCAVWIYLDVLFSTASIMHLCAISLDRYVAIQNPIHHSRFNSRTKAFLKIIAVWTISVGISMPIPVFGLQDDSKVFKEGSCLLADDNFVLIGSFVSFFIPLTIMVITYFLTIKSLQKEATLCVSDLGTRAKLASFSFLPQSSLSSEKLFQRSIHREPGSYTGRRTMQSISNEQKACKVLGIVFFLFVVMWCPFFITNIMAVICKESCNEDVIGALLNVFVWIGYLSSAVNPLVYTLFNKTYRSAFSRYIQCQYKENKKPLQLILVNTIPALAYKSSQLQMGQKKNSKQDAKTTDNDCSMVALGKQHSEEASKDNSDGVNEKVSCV
Chain of D(2) dopamine receptor (Homo sapiens) (P14416 whole entry, looked up): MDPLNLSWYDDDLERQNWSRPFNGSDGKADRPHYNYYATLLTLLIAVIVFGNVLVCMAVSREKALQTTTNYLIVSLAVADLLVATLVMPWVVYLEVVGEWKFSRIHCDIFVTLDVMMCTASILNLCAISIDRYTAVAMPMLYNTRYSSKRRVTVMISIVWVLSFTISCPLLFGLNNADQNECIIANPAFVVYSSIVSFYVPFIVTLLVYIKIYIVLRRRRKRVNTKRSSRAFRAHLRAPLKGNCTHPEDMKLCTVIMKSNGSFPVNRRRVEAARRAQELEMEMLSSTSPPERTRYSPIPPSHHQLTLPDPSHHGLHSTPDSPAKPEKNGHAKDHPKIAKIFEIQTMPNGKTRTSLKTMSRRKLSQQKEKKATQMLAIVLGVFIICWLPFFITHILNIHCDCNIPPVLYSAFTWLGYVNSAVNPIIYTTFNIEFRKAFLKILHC
Chain of Muscarinic acetylcholine receptor M1 (Homo sapiens) (P11229 whole entry, looked up): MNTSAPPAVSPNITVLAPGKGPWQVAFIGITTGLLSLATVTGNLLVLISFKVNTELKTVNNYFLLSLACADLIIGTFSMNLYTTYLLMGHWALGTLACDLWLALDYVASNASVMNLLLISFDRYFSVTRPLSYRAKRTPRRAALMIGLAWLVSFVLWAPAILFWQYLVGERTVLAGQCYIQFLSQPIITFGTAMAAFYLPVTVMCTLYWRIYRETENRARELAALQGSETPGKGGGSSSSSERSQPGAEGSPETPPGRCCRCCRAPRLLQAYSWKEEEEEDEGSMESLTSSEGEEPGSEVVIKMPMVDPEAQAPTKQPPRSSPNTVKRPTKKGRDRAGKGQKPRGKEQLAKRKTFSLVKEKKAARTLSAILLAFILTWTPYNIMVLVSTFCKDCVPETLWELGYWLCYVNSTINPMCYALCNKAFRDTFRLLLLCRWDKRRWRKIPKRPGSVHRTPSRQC
Chain of KiSS-1 receptor (Homo sapiens) (Q969F8 whole entry, looked up): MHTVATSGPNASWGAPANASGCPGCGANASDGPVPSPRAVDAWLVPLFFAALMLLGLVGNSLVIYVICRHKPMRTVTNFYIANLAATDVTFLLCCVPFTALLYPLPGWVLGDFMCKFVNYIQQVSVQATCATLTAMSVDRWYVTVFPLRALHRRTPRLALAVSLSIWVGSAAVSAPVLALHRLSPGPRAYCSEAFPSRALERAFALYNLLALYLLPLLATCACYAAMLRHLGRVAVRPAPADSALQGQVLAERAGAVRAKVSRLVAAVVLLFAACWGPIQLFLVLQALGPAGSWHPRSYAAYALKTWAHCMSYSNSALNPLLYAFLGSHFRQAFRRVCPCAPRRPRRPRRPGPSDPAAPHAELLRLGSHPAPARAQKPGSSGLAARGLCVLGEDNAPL
Chain of Beta-2 adrenergic receptor (Homo sapiens) (P07550 whole entry, looked up): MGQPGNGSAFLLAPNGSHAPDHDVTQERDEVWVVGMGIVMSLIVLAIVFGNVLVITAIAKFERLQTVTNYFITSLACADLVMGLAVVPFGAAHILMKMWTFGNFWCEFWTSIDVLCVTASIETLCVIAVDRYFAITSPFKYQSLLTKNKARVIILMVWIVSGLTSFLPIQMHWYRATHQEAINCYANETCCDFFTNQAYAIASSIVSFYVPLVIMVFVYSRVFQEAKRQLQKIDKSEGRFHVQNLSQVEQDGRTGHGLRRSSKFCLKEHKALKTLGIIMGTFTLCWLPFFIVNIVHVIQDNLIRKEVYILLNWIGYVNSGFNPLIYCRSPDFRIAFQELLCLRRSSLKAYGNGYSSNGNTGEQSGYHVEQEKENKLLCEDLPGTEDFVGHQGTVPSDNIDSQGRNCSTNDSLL

Consider `CC(C)=CC(=O)C=C(C)C`, for which the Potency result in [1], in [2], in test [5], in [6], in test [7] and in test [8] was “inactive” each time. Also, the Potency result in [9], in [10], in test [11], in test [12], in test [13] and in test [14] was “inactive” each time. Further, the Potency entry in test [15] is “inactive”. Moreover, the outcome in [3] and in [4] was inactive.

In the case of `CCn1nc(Cc2ccccc2)cc1C1CCN(C[C@H]2C[C@H](N(C)[C@@H](C(=O)O)C(C)C)C[C@@H]2c2cccc(F)c2)CC1`, the Potency entry in test [1], in [2], in [5], in [6], in [16] and in test [7] was “inactive” each time. Moreover, the Potency entry in [17], in test [10], in test [11], in test [12], in test [14] and in [15] was “inactive” each time. Also, in test [18], the Potency result was “inactive”. In addition, the result in test [3] and in [4] was inactive.

As for `CCOC(=O)CC(CC(=O)OCC)(OC(C)=O)C(=O)OCC`, the Potency entry in [1], in test [2], in test [5], in test [6], in test [16] and in test [7] was “inactive” throughout. Moreover, the Potency result in test [9], in test [17], in [10], in test [11], in [12] and in test [13] was “inactive” in each case. Moreover, the Potency result in test [14], in test [15] and in test [18] was “inactive” in each case. In addition, the outcome in test [3] and in [4] was inactive.

As to `Cc1ccccc1C(=O)Nc1ccc(C(=O)N2CCCC(N(C)C)c3ccccc32)cc1` (stereo not given), the Potency result in test [1], in test [2], in test [5], in test [6], in test [16] and in test [7] was “inactive” throughout. In addition, the Potency entry in test [17], in [10], in test [11], in test [12], in [14] and in test [15] was “inactive” in each case. In [18], the Potency result was “inactive”. The result in test [3] and in test [4] was inactive.

As to `O=C(O)c1ccccc1NCCc1ccccc1`, the Potency entry in test [1], in test [2], in [5], in [6], in test [16] and in [7] was “inactive” throughout. The Potency result in test [9], in [10], in test [12], in test [13], in test [15] and in test [18] was “inactive” in each case. Moreover, the result in [3] and in test [4] was inactive.

As for `O=C(O)P(=O)(O)O`, the Potency entry in test [1], in test [2], in [5], in test [6], in test [16] and in test [8] was “inactive” in each case. Besides, the Potency entry in test [9], in [19], in test [13] and in test [18] was “inactive” in each case. The result in [3] and in test [4] was inactive.

As to `C=CC(=O)OCCOCC(CC)(COCCOC(=O)C=C)COCCOC(=O)C=C`, in test [1], the Potency is 31.9 µM (active). In addition, the Potency result in test [2], in test [5], in test [6], in test [7], in [17] and in test [10] was “inactive” in each case. For the same molecule, the Potency result in [11], in [12], in [14], in [15] and in test [18] was “inactive” throughout. In addition, the outcome in test [3] and in [4] was inactive.

Consider `C/C=C/C(=O)CC`, for which the activity change, negative = cytotoxicity was -0.853% [at 19 µM] in test [1] and 7.07% [at 13.5 µM] in [8]. The activity change in [2] was 1.75% [at 11.8 µM, active compounds read high]. In addition, the activation in test [3] is -0.292% [at 15.8 µM]; in [4] it was 0.719% [at 11.8 µM]; in test [5] it was -15.9% [at 13.5 µM]; in test [6] it was -0.406% [at 13.6 µM]; in [9] it was -2.81% [at 13.5 µM]; in test [12], 0.129% [at 15.8 µM]. Further, in [15], the activation is -9.38% [at 19 µM]. The activity, negative = inhibition in test [17] was 10.6% [at 12.7 µM]. The activity change, negative = inhibition in [13] was 1.47% [at 18.9 µM]; in [18] it was 0.284% [at 18.9 µM].

The values are drawn from PubChem BioAssay (Tox21).
